Experimental data as given in PubChem BioAssay AID1963822 (ICCB-Longwood Screening Facility, Harvard Medical School, 2024).
The campaign covered roughly 55,000 compounds. About 90 (0.2%) were called active. This is one part of a sample in which actives are shown more often than they occur. No rule for the calls is given here.

Assay: growth inhibitors of anaerobic choline-fed gram-negatives, minimal medium, absorbance (AID 1963822)
Conditions: Gram-negative bacterium anaerobic choline minimal medium
[1] = measured here: choline growth z-score, timepoint 1, stronger effect = lower value

Structure (SMILES) | z-score (stronger effect = lower value) | z-score [1]
COc1ccc(OC)c(CNC(=O)C2CCCN(c3ncnc4c3oc3ccccc34)C2)c1 (stereo not drawn) | -0.39 (inactive) | -0.94
CCOc1ccc(NC(=O)Nc2ccc(Cn3cnc(-c4nc(-c5ccc(Cl)cc5)no4)c3)cc2)cc1 | 0.25 (inactive) | 0.58
COc1cccc(C2Nc3ccc(Cl)cc3[C@H]3OCCC[C@@H]23)c1OC (stereo partly drawn) | 1.2 (inactive) | 2.03
CCC(C(=O)Nc1ccccc1OC)n1nc(-c2ccccc2)ccc1=O (stereo not drawn) | 0.41 (inactive) | -0.44
CC(C)NC(=O)Cc1csc(NC(=O)C2CC2)n1 | 0.37 (inactive) | -0.55
O=C(Cn1cccc1-c1nc(-c2ccc(Cl)cc2)cs1)NCc1ccc2c(c1)OCO2 | 0.32 (inactive) | -0.44
COCc1cc(C)nc2sc3c(c12)NC(C)N(c1ccc(C)cc1)C3=O (stereo not drawn) | -0.14 (inactive) | -1.91
COc1ccc(-c2cc3nc(C)cc(N4CCOCC4)n3n2)cc1OC | 0.32 (inactive) | -0.41
CC(=O)Nc1ccc(N(C)CCCc2c(C)nn(C)c2C)c(C(=O)O)c1 | 0.96 (inactive) | 0.43
O=C1CN(Cc2ccccc2Cl)S(=O)(=O)c2ccccc2N1Cc1cccc(F)c1 | 0.04 (inactive) | 0.04
Cn1c(=O)n(-c2ccc(F)cc2)c2nc(-c3cccc(F)c3)nc(C(N)=O)c21 | -0.47 (inactive) | 0.68
CC(C)C(=O)N1CCN(c2ccc(Nc3c4c(nc5nc(-c6ccccc6)nn35)CCCC4)cc2)CC1 | -0.12 (inactive) | 0.82
Cc1nc(-c2cc(S(=O)(=O)N3CCN(c4ccccc4F)CC3)c(C)s2)cs1 | 1.43 (inactive) | 0.83
O=C(CN1C(=O)CSc2ccc(S(=O)(=O)N3CCCC3)cc21)Nc1cccnc1 | 0.64 (inactive) | 0.19
Cc1ccc(OCc2nc3c4ccccc4ncn3n2)cc1 | 0.29 (inactive) | 0.48
Cc1nc(-c2ccc(C)c(S(=O)(=O)N3CCC(C(=O)N4CCN(c5ccc(F)cc5)CC4)CC3)c2)no1 | 0.78 (inactive) | 0.51
O=C(COc1ccccc1)Nc1noc(-c2ccccc2)n1 | -2.24 (inactive) | -0.92
C=CCn1c(=O)c(=O)n(Cc2ccc(C(=O)N3CCC(N4CCCCC4)CC3)cc2)c2ccccc21 | 0.52 (inactive) | 0.14
C=CCSc1n[nH]c(NC(C)=O)n1 | 0.76 (inactive) | 0.64
COc1cc2[nH]c(=O)n(CCCC(=O)NCCCN3CCN(c4cccc(Cl)c4)CC3)c(=O)c2cc1OC | -0.27 (inactive) | 0.11
Cc1nc(-c2csc(S(=O)(=O)NCc3ccccc3Cl)c2)sc1C | -0.96 (inactive) | -0.18
CCCCCCCC/C=C\CCCCCCCC(=O)OC[C@H](CO)OC(C)=O | 0.47 (inactive) | 0.34
O=C(O)c1c[nH]c2ccc(S(=O)(=O)NC3CCCCNC3=O)cc2c1=O (stereo not drawn) | 1.32 (inactive) | 1.13
COC(=O)c1cnc(N(C)C2CCCCC2)c2ccccc12 | 0.22 (inactive) | -0.03
CCc1nc2ccccc2c(=O)n1Cc1noc(CN2C(=O)COc3ccccc32)n1 | 0.03 (inactive) | 0.5
Cc1ccccc1C1CC(=O)c2cnc3c(-c4ccc(F)cc4)c(C)nn3c2C1 (stereo not drawn) | 0.81 (inactive) | 0.27
COc1ccc(-c2nn(-c3ccccc3)cc2C2CC(c3ccccc3)=NN2S(C)(=O)=O)cc1 (stereo not drawn) | 0.58 (inactive) | 0.97

Structure (SMILES) | z-score (stronger effect = lower value) | z-score [1]
CCCCC[C@@](C)(O)/C=C/[C@H]1C=CC(=O)[C@@H]1C/C=C\CCCC(=O)O | -0.26 (inactive) | 0.66
O=C(Cc1csc(NC(=O)Nc2ccc(Cl)cc2)n1)Nc1cccc(Cl)c1 | -2.04 (active) | -1.2
CCN(CC)C(=O)CSc1nnc2c3ccccc3nc(-c3ccccc3)n12 | 2.11 (inactive) | 1.21
COc1ccc(NS(=O)(=O)c2cc(-c3nc(-c4ccccc4)no3)sc2C)cc1OC | 0.43 (inactive) | -0.06
COc1ccc(NC(=O)c2cccc(-c3nc(-c4ccc(F)cc4)no3)c2)cc1OC | -1 (inactive) | -0.62
CCc1ccc(NS(=O)(=O)c2cc(-c3nc(C(C)C)cs3)cs2)cc1 | -0.41 (inactive) | 0.54
CC(=O)N1CCc2cc(N3CC(C(=O)N4CCC5(CC4)OCCO5)CC3=O)ccc21 (stereo not drawn) | -1.2 (inactive) | -0.84
CN(CCCNC(=O)c1c2c(nc3ccccc13)C(=O)N(C1CCCCC1)C2)c1ccccc1 | -0.07 (inactive) | -1.59
CCN(CCCNC(=O)c1cccn2c(=O)c3ccccc3nc12)c1cccc(C)c1 | 1.29 (inactive) | 1.6
CC(C)NC(=O)N1CCCC(c2cccc(C(=O)NCc3ccc(Cl)cc3)c2)C1 (stereo not drawn) | 0.72 (inactive) | 0.1
CCOc1ccc(N2CCCCn3c2nc2c3c(=O)n(CCC(C)C)c(=O)n2C)cc1 | -0.58 (inactive) | 0.29
Cc1ccc2c(c1)c1c(n2CC(O)CNCc2ccccc2)CCCC1 (stereo not drawn) | -2.96 (active) | -0.69
O=C1Nc2ccccc2Oc2cc(Cl)c(S(=O)(=O)N3CCCC3)cc21 | 1.05 (inactive) | -0.01
CCN1CCN(C(=O)C2CCCN(S(=O)(=O)c3cc(-c4noc(C5CC5)n4)sc3C)C2)CC1 (stereo not drawn) | 0.63 (inactive) | 0.78
CCOC(=O)c1ccc(NC(=O)CSc2nnc(NC(=O)NC3CCCCC3)s2)cc1 | 0.1 (inactive) | 0.31
CN(C)C(=O)c1cc2c(s1)CCC(C(=O)N(C)C)C2 (stereo not drawn) | 0.34 (inactive) | 0.33
Cn1c(=O)c2[nH]c(-c3ccncc3)nc2n(C)c1=O | -1.62 (inactive) | -1.51
Cc1nc(N2CCCC2)ncc1C(=O)N1CCCCC1 | 0.92 (inactive) | -0.25
CCCCOc1ccccc1C1CC(=O)Nc2c1c(C)nn2-c1ccc2nncn2n1 (stereo not drawn) | 0.78 (inactive) | 0.83
CCCC(=O)Nc1cccc(OCc2cc(=O)n3ccccc3n2)c1 | 0.39 (inactive) | 0.6
CC1CCN(CCCNC(=O)Cc2ccc(NC(=O)N3CCSc4ncccc43)cc2)CC1 | 1.04 (inactive) | 0.79
O=C(NCCc1cnc[nH]1)c1ccc(Cn2c(SCc3ccc(F)cc3)nc3cccnc32)cc1 | -0.7 (inactive) | -0.94
O=c1c(S(=O)(=O)c2ccc(F)c(Cl)c2)c[nH]c2c(F)cc(Cl)cc12 | -1.66 (inactive) | -1.06
Cc1ccc2c(c1)OCC(=O)N2CC(=O)O | -1.28 (inactive) | -1.54
CCn1nc(C)c(CCN(C)C(=O)NCC2CCCO2)c1C (stereo not drawn) | -1.05 (inactive) | -1.68
COc1ccc(-c2cc(Oc3cccc(C(=O)NC4CCCCC4)c3)ncn2)cc1 | 1.55 (inactive) | 1.41
O=C(NCc1ccc2c(c1)OCO2)c1ccc(-c2noc(C3CC3)n2)cc1 | 0.36 (inactive) | 0.22

Structure (SMILES) | z-score (stronger effect = lower value) | z-score [1]
O=C(NCCC1=CCCCC1)C1CCN(c2cc(-c3cccc(F)c3)ncn2)CC1 | 1.01 (inactive) | 0.77
O=C(Cc1nnc(NC(=O)Nc2cccc(Cl)c2)s1)NCc1ccccc1 | 0.49 (inactive) | 0.9
Cc1nc(N2CCC(C(=O)N3CCOCC3)CC2)c2c(C)c(C)oc2n1 | -0.5 (inactive) | -0.48
CCCCC/C=C\CC1OC1CCCCCCCC(=O)O (stereo not drawn) | -3.37 (active) | -3.13
CCc1nc(-c2ccc(C(=O)NCC(=O)Nc3ccc(Cl)cc3)cc2)no1 | -0.03 (inactive) | -0.94
CCOC(=O)c1cnc(SC(CC)C(=O)Nc2ccc(Br)cc2)nc1N (stereo not drawn) | 0.81 (inactive) | 0.87
CCN(CCCNC(=O)C1CCCN(C(=O)c2cccc(Cl)c2)C1)c1ccccc1 (stereo not drawn) | -1 (inactive) | -1.29
CCSc1nc2ccc(NS(=O)(=O)Cc3cc(C)ccc3C)cc2s1 | 1.35 (inactive) | 0.62
O=S(=O)(Cc1ccccc1)N1CCCC1c1ccc(Cl)cc1 (stereo not drawn) | -0.27 (inactive) | -0.13
O=C(Nc1ccc2c(c1)OCCO2)c1cccc(Oc2ccnc(-c3ccc(F)cc3)n2)c1 | -0.1 (inactive) | 0.77
O=C(NCCCN1CCCCC1)c1cc2n(n1)CCCN(Cc1ccc(F)cc1)C2=O | 0.15 (inactive) | -0.23
CCOC(=O)c1cnn(CCOC(=O)COC)c1NC(=O)COC | 0.06 (inactive) | 0.2
COc1ccc(NC(=O)c2ccc(-c3nc(-c4ccccc4)no3)cc2)cc1 | -1.61 (inactive) | -1.39
CCC1Oc2cc(S(=O)(=O)N3CCCC(C(=O)N4CCc5ccccc54)C3)c(C)cc2NC1=O (stereo not drawn) | 0.06 (inactive) | -0.03
Cc1[nH]nc2c1C(C(=O)c1cccc(Cl)c1)CC(=O)N2 (stereo not drawn) | 0.36 (inactive) | 0.1
O=S(=O)(c1ccccc1)c1ccc(N2CCN(c3ccccc3)CC2)nn1 | -0.18 (inactive) | -1.06
CCCC[C@H](C)C[C@H](O)/C=C/[C@@H]1[C@@H](CCCCCCC(=O)O)[C@@H](O)C[C@H]1O | 0.5 (inactive) | -0.78
COc1ccccc1N1CCN(c2ccc(=O)n(CC(=O)NCc3ccccn3)n2)CC1 | -0.67 (inactive) | -0.7
CCOc1ccc(NC(=O)NCCn2c(C(F)(F)F)nc3ccccc32)cc1 | 0.3 (inactive) | 0.45
CCCCCC(=O)CC[C@H]1[C@H](O)CC(=O)[C@@H]1C/C=C\CCCC(=O)O | 0.71 (inactive) | 1.09
CC(C)c1nnc2ccc(N3CCN(C(C)C)CC3)nn12 | 0.55 (inactive) | -2.47
CCOC(=O)c1cnc2c(-c3ccccc3)c(COc3ccccc3)nn2c1N | -0.05 (inactive) | -0.12
CC(C)c1ccc(N2C(=O)c3cc4ccsc4n3CC2(C)C(=O)NC2CCCC2)cc1 (stereo not drawn) | 0.43 (inactive) | 0.35
Cc1sc2cc(C(=O)NCCN3CCN(C)CC3)[nH]c2c1CN1CCCCC1 | -0.21 (active) | -4.45
Cc1ccc(-n2cc(C(=O)O)c3ccccc3c2=O)cc1 | 1.03 (inactive) | 0.91
